Laboratory results as given in PubChem BioAssay (Tox21).
Records with an inconclusive call do not appear. A call without a number means that no potency is given here. Calls of active or inactive are those of the source. Unless noted, the call rests on the fitted dose curve.

Columns and labels:
[1] = qHTS assay to identify small molecule antagonists of the sonic hedgehog signaling (Shh) pathway (AID 1259369); further: nearly all actives have a fitted effect of over 45% in size; further: potency means the concentration at half of the fitted maximal effect
Procedure, shortened: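 Conditioned medium drives Shh signalling in 3T3Gli1-Luc cells; compounds in DMSO co-applied, 24hr at 37 C, then luciferase luminescence.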

[2] = target: Estrogen receptor beta (Homo sapiens) (UniProt Q92731); assay: qHTS assay to identify small molecule agonists of the estrogen receptor beta (ER-beta) signaling pathway (AID 1259377; active means well fitted activation curve with a large enough effect in the signal ratio in the repeat runs, not every such curve was filed as active; the % refers to the signal ratio)
Procedure, shortened: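 Ratiometric beta-lactamase FRET read-out came after 2 h substrate loading at room temperature. It followed 16 h compound treatment at 37C of GripTite HEK293T cells carrying a UAS-bla reporter, plated in 2% charcoal-stripped FBS medium.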

[3] = target: Estrogen receptor beta (Homo sapiens) (UniProt Q92731); assay: qHTS assay to identify small molecule antagonists of the estrogen receptor beta (ER-beta) signaling pathway (AID 1259378; active means well fitted inhibition curve with a large enough effect in the signal ratio in the repeat runs, not every such curve was filed as active; the % refers to the signal ratio; further: potency means the concentration at half of the fitted maximal effect)
Procedure, shortened: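 Antagonist mode: compounds added to beta-lactamase reporter HEK293T ER-beta-UAS cells stimulated with E2 (1nM final), 16 hr at 37C. LiveBLAzer B/G FRET substrate, 2 hours room temperature, fluorescence read-out.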

[4] = qHTS assay to identify small molecule agonists of the androgen receptor (AR) signaling pathway in the presence of an antagonist - cell viability counter screen (AID 1259379; active means well fitted curve in the direction sought with a large enough effect in the repeat runs; an effect the other way counts as inactive or inconclusive; further: nearly all actives have a fitted effect of over 25% in size; further: potency means the concentration at half of the fitted maximal effect)
Procedure, shortened: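 A CellTiter-Fluor read-out measured viability of MDA-kb2 reporter cells (MMTV promoter with AR and GR response elements). Treatment: nilutamide 3.0uM final with compounds at 15 concentrations, 16 hr, 37C, 0% CO2.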

[5] = qHTS assay to identify small molecule antagonists of the estrogen receptor beta (ER-beta) signaling pathway - cell viability counter screen (AID 1259382; active means well fitted curve in the direction sought with a large enough effect in the repeat runs; an effect the other way counts as inactive or inconclusive; further: nearly all actives have a fitted effect of over 55% in size; further: potency means the concentration at half of the fitted maximal effect)
Procedure, shortened: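 Agonist-stimulated (1nM E2) ER-beta-UAS-bla HEK293T cells are incubated with library compounds for 16 hr at 37C. Cell viability is then assessed in the reporter-assay wells by adding CellTiter-Glo and reading luminescence after 30 min.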

[6] = target: Estrogen receptor (Homo sapiens) (UniProt P03372); assay: qHTS assay to identify small molecule agonists of the estrogen receptor alpha (ER-alpha) signaling pathway in the presence of an antagonist (AID 1259383); further: nearly all actives have a fitted effect of over 15% in size; further: potency means the concentration at half of the fitted maximal effect; on activation: top concentration of the series differs between compounds
Procedure, shortened: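 Using VM7Luc4E2 cells seeded 24hr before treatment, antagonist ICI-182,780 (10.0nM final) was added, followed by compounds at 15 concentrations. Plates incubated 22hr; ONE-Glo luminescence quantified reporter activity.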

[7] = qHTS assay to identify small molecule agonists or antagonists of the thyroid stimulating hormone receptor (TSHR) signaling pathway - wild type cell line counter screen (AID 1259384)
Procedure, shortened: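 Counter screen in untransfected Hek293: compounds (15-point titration, triplicate) plus phosphodiesterase inhibitor Ro20-1724 added after 18 h plating; 30 min RT. Intracellular cAMP via competitive d2/cryptate immunoassay, 1 h incubation.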

[8] = qHTS assay to identify small molecule agonists of the estrogen receptor beta (ER-beta) signaling pathway - cell viability counter screen (AID 1259380; active means well fitted curve in the direction sought with a large enough effect in the repeat runs; an effect the other way counts as inactive or inconclusive; further: nearly all actives have a fitted effect of over 30% in size; further: potency means the concentration at half of the fitted maximal effect)
Procedure, shortened: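 Cells used were ER-beta-UAS-bla HEK293T in medium with 2% charcoal-stripped FBS. They were treated for 16 hr at 37C. Viability came from CellTiter-Glo luminescence.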

[9] = target: Thyrotropin receptor (Homo sapiens) (UniProt P16473); assay: qHTS assay to identify small molecule antagonists of the thyroid stimulating hormone receptor (TSHR) signaling pathway (AID 1259385); further: nearly all actives have a fitted effect of over 20% in size
Procedure, shortened: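 Antagonist mode: compound-treated TSHR-expressing HEK293 cells were stimulated with 1.5 ng/mL TSH (final) in presence of Ro20-1724 for 30 min at RT. HTRF cAMP detection after 1 h; each compound tested at 15 concentrations, triplicate.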

Sequence of Estrogen receptor (Homo sapiens) (P03372 whole entry, looked up): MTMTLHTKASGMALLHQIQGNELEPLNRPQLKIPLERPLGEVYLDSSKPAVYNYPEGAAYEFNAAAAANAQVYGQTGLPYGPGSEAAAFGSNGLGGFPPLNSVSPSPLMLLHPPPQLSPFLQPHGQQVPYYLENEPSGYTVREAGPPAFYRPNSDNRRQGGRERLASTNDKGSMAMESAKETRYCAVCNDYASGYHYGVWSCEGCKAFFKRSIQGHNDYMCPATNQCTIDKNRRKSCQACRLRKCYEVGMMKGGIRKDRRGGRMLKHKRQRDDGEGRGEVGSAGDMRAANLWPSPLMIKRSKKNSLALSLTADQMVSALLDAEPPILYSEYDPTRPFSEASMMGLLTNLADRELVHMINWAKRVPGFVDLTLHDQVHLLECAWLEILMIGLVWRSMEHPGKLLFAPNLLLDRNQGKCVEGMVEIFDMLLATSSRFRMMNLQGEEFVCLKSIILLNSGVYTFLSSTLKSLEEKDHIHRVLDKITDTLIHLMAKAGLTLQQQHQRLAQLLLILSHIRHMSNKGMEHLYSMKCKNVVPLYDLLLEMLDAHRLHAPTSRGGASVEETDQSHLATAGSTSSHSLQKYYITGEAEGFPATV
Sequence of Thyrotropin receptor (Homo sapiens) (P16473 whole entry, looked up): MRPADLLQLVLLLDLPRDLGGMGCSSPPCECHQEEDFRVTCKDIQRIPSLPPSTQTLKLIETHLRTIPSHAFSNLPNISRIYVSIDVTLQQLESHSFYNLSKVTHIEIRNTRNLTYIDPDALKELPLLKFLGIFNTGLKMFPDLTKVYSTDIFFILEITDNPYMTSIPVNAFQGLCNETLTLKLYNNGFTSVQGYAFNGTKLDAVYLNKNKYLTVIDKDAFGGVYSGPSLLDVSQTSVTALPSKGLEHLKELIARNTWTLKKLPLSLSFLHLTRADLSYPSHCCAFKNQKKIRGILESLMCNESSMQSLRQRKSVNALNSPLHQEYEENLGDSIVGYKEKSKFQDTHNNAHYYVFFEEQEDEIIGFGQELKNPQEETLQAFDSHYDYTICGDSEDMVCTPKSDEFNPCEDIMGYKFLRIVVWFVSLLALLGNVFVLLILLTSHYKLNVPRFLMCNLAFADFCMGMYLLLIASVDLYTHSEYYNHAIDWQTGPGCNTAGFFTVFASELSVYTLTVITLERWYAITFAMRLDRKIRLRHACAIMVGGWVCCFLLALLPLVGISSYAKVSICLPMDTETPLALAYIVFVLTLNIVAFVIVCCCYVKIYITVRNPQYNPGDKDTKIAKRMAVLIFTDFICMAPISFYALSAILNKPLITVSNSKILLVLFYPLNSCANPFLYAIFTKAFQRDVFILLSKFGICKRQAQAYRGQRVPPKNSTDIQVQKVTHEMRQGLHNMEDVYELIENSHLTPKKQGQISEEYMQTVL
Sequence of Estrogen receptor beta (Homo sapiens) (Q92731 whole entry, looked up): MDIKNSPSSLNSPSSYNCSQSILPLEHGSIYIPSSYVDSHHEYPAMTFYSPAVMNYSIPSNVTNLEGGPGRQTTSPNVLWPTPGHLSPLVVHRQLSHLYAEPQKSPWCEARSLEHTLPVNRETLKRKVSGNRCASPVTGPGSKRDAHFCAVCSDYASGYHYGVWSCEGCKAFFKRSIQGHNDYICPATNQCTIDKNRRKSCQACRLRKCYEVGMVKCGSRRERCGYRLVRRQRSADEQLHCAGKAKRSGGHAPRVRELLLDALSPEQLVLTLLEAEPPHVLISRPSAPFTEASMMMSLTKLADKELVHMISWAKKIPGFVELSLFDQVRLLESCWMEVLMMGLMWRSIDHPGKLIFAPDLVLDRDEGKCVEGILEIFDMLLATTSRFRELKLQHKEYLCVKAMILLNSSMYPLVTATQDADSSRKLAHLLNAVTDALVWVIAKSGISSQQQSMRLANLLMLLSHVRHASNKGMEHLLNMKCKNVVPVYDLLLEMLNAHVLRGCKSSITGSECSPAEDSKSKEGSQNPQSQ

SMILES | Potency [1] | Potency [2] | Potency [3] | Potency [4] | Potency [5] | Potency [6] | outcome [7] | Potency [8] | Potency [9]
CC(C)=CCC/C(C)=C/CC/C(C)=C/C(=O)OCC(=O)[C@@]1(O)CC[C@H]2[C@@H]3CCC4=CC(=O)C=C[C@]4(C)[C@H]3[C@@H](O)C[C@@]21C | 8.41 µM (active) | inactive | 13.3 µM (active) | 26.6 µM (active) | inactive | inactive | inactive |  | 
O=C(Nc1cccc2c(=O)cc(-c3nn[nH]n3)oc12)c1ccc(OCCCCc2ccccc2)cc1 | inactive | inactive | inactive | inactive |  |  |  | 10.6 µM (active) | inactive
CCC1NC(=O)c2cc(S(N)(=O)=O)c(Cl)cc2N1 (stereo unspecified) | inactive | inactive | inactive | inactive | inactive |  | inactive |  | inactive
O=c1cc(-c2ccccc2)oc2ccc3ccccc3c12 | 5.45 µM (active) | inactive | inactive | inactive |  | 0.686 µM (active) | inactive | 24.3 µM (active) | 
Cc1[nH]cnc1CN1CCc2c(c3ccccc3n2C)C1=O | inactive | inactive | inactive | inactive | inactive |  | inactive | inactive | 
Clc1cc(Cl)nc(Cl)n1 | inactive | inactive | inactive |  | inactive |  | inactive | inactive | inactive
CCCCCCCCN | inactive | inactive | inactive | inactive |  |  |  | inactive | inactive
CCCCC(CC)CN (stereo unspecified) | inactive | inactive | inactive |  | inactive | inactive | inactive | inactive | 
CC(C)(C)CC(=O)OCC(=O)[C@@]1(O)CC[C@H]2[C@@H]3CCC4=CC(=O)C=C[C@]4(C)[C@H]3[C@@H](O)C[C@@]21C | 6.68 µM (active) | inactive | 26.6 µM (active) | inactive |  | inactive | inactive | 8.41 µM (active) | 
CN1C(C(=O)Nc2ccccn2)=C(O)c2sccc2S1(=O)=O | inactive | inactive | inactive |  | inactive | inactive |  | inactive | 
OC1(c2ccccc2)CCNCC1 | inactive | inactive | inactive |  | inactive |  | inactive | inactive | inactive
CCC(=O)OC | inactive | inactive | inactive |  | inactive | inactive | inactive | inactive | inactive
CC(C)C=O | inactive | inactive | inactive | inactive | inactive |  | inactive | inactive | inactive
Cc1cc2c(OCC(CNC(C)(C)C)OC(=O)c3ccccc3)cccc2[nH]1 (stereo unspecified) | 8.41 µM (active) | inactive | inactive |  | inactive | inactive | inactive | inactive | 
O=C1Cc2ccccc2N1c1c(Cl)cccc1Cl | inactive | inactive | 54.5 µM (active) |  |  | inactive |  | 19.3 µM (active) | 
C[C@@H]1CN(CCCn2c3ccccc3c3ccccc32)C[C@H](C)N1 | 10.6 µM (active) | inactive | 13.3 µM (active) |  | 11.9 µM (active) |  | inactive | 10.6 µM (active) | 
O=C(CCCN1CC=C(n2c(=O)[nH]c3ccccc32)CC1)c1ccc(F)cc1 | inactive | inactive | inactive | inactive |  | inactive | inactive | 13.3 µM (active) | 
CO/N=C(/C(=O)N[C@@H]1C(=O)N2C(C(=O)O)=C(COC(N)=O)CS[C@H]12)c1ccco1 | inactive | inactive | inactive |  | inactive |  |  | inactive | inactive
C=CC(C)(CCC=C(C)C)OC(=O)CC(C)C (stereo unspecified) | inactive | inactive | inactive | inactive |  | inactive | inactive | inactive | inactive
O=c1[nH]c2ccc(Cl)cc2o1 | inactive | inactive | inactive | inactive |  | inactive |  | inactive | inactive
c1ccc2c(c1)CCc1ccccc1N2 | inactive | inactive | inactive | inactive | inactive |  | inactive | inactive | 
Cc1c(C)c2c(c(C)c1OC(=O)CCC(=O)OCCO)CC[C@@](C)(CCC[C@H](C)CCC[C@H](C)CCCC(C)C)O2 | inactive | inactive | 13.3 µM (active) | inactive |  | inactive | inactive |  | inactive
C[C@@H](O)[C@H]1C(=O)N2C(C(=O)O)=C([C@H]3CCCO3)S[C@H]12 | inactive | inactive | inactive | inactive |  | inactive | inactive | inactive | inactive
Cc1cc(C)c(N)cc1C | inactive | inactive | inactive |  | inactive | inactive | inactive | inactive | inactive
CCOC(=O)c1ccc(C#Cc2ccc3c(c2)C(C)(C)CCS3)nc1 | inactive | inactive | inactive | inactive |  |  |  | inactive | inactive
CC(=O)OCC[N+](C)(C)C | inactive | inactive | inactive |  | inactive |  | inactive | inactive | inactive
CCC(C)COC(=O)CC(C)C (stereo unspecified) | inactive | inactive | inactive | inactive |  | inactive | inactive | 30.6 µM (active) | inactive
COC(=O)CCS | inactive | inactive | inactive | inactive |  | inactive | inactive | inactive | inactive
CC(=O)Nc1cc(S(=O)(=O)O)cc2cc(S(=O)(=O)O)c(N=Nc3ccccc3)c(O)c12 | inactive | inactive | inactive |  | inactive | inactive |  | inactive | 
